In the first assay the target is FABP9. Kind of assay: pooled miR-30 sensor sort-seq; sequence = guide strand. To be noted: shRNA.
As to TTTTGGACGTGAATCATTGAGC, the sensor-assay potency score (higher = more potent) is -0.43.

Turning to TTACATTCCACTACCATTTTTT, the sensor-assay potency score (higher = more potent) was -0.986.

Sequence TTACTTTCCGGTTGTCTGCTGT gave a sensor-assay potency score (higher = more potent) of -0.00906.

Sequence TTTCTTTTGATTGTTGTCTCTT showed a sensor-assay potency score (higher = more potent) of 0.171. On the same count and under the same terms, the value for TGTCCTGGAAAGAACTTTCTGT was -0.208. TATGGTGCTCTTTACTTTCCGG came in with a sensor-assay potency score (higher = more potent) of -0.345. On the same count and under the same terms, in the case of TTAGTGTCCTGGAAAGAACTTT it was -0.461.

The next assay has as its target FAM103A1. The description is as above. To be noted: shRNA.
With TTCTTGTCTGTGTTGCGGGTAG, the sensor-assay potency score (higher = more potent) is -0.368. TTTTCTGTGAATCTACTAGCAA showed a sensor-assay potency score (higher = more potent) of -0.323. Same read-out and setting: the value for ATAATGTCCATATTGCTGGGGA was -0.0469; that for TTGTCATTTTCTGTGAATCTAC was -0.838. With TTTCTGTGAATCTACTAGCAAA, the sensor-assay potency score (higher = more potent) is -1.27. On the same count and under the same terms, the value for TCTACTAGCAAACATCTCTTCA was -0.435; that for TTGTCTTGCAACCGATTGCCTC was -1.09; that for TGTCTGTTGTCTTGCAACCGAT was -1.2. With AACATCTCTTCAAACTTTGGAA, the sensor-assay potency score (higher = more potent) is -0.553. The same measure, in the same setting: the value for TACTAGCAAACATCTCTTCAAA was -1.05; that for ATCTACTAGCAAACATCTCTTC was -0.234.

A further assay deals with FAM111A. Described as above. The conditions noted are these: shRNA.
On to TACTCTTTGATTCCTTCTGTGC, for which the sensor-assay potency score (higher = more potent) was -0.506. Same read-out and setting: the value for TCTTTTCTCAACCTCAACCTGA was -0.463; that for TTGAGAGCCATATATAAGCTAC was -0.708; that for TATGTGGTTATCTTCCTTCTGC was -0.217. Same read-out and setting: the value for TATCTCTTTTCTGACAGCCTGG was -0.766; that for TTTCCAATCATCATTCTCCAGA was -0.625; that for TTACATTTTTCATTGACTGAGT was -0.373. Same read-out and setting: in the case of TTTGAGATCATTTCTAATCAAG it was -0.737.

In the case of TTCTAATTCATCAACTGGCTGG, the sensor-assay potency score (higher = more potent) is 0.174. The same measure, in the same setting: the value for TTCATATCTTGGTTTCTCCTGT was 0.306; that for TTGTTCTCTCAACACACAGGTG was -0.868; that for TTTCCTTGTCTTTTAGCTCTTC was 0.0612.

In a further assay the target is FAM113A. The assay is described as above. The conditions noted are these: shRNA.
TTGTTGTGTAGCAGCTGCTGGA gave a sensor-assay potency score (higher = more potent) of -0.714. Same read-out and setting: the value for TAGCTCTCCATTGAGCAGCGAC was -1.09; that for TTTCTGGAGCAAGAGCACCAGG was -1.16; that for TTGATGATCACCAGGTCCGGGG was -0.983. Same read-out and setting: in the case of TTCCAGAACATCCTCAAGGTAC it was -0.46; in that of TCTCTCTGAGTGTCTGAGCCGC, -0.879; in that of TGGAAGTGGACCATGTCGCTTC, -0.111. Still for that read-out and setting: the value for TTCAACCACATCCCGCCGCAGG was -1.27; that for TAGCACTGTAGAAGTTCCCTTC was 0.54; that for TTGAGCAGCGACCATATCTGGA was -0.708.

These data come from the OligoGym collection.
Note: reference of the scale not given here.
